# High-throughput results: PubChem, National Center for Advancing Translational Sciences (NCATS)
# The list is not random: actives were taken first. Their share in the collection is about 7.6%.
# KCNH2 3.1 block – KCNH2 3.1 (human) potassium channel inhibition; U2OS KCNH2 3.1, thallium flux FluxOr; hits give low values; activity change, % (tested at about 1.8 µM); 340,000 compounds, 0.95% hits;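 active = maximum activity change below -70%; inconclusive = maximum activity change from -70% to -50%; inactive = maximum activity change above -50%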;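 also: thallium influx rate constant from kinetic fluorescence after stimulation buffer; % is scaled to controls: 0 for no effect and ±100 for the full control effect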
#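 Measured as rate of thallium-driven FluxOr signal in transduced U2OS cells carrying the 3.1 channel, read kinetically for 2 min upon stimulation; values are rate constants scaled to DMSO control wells.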
# MCF10A rerep – induces DNA re-replication in MCF 10a normal breast cells | Potency, µM (top dose mostly 46.1 µM), for the others: at the top dose activity, positive = re-replication, usual class: activators | MCF 10A DNA re-replication, Hoechst nuclear intensity, 48 h | 350,000 compounds, 2.9% hits; also: potency is read from the fitted curve at half-maximal effect; % of control where 0% means no effect; nearly all actives have a fitted effect of over 50% in size
# SW480 rerep – inducers of DNA re-replication in SW480 colon cancer cells; SW480 DNA re-replication, Hoechst DNA content imaging, 48 h; Potency, µM (titrated, usually from 46.1 µM), inactives show at the top dose re-replication activation, hits mostly activators; 340,000 compounds, 1.8% hits; also: potency is read from the fitted curve at half-maximal effect; % of control where 0% means no effect; nearly all actives have a fitted effect of over 55% in size
#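 Compounds, transferred as 23 nL by pin tool, were incubated with cells for 48 hr; DNA content per nucleus was then quantified by Hoechst staining and fluorescence plate imaging.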
# KB-V1 cytotox – kills drug-selected multidrug resistant KB-V1 cells; Potency, µM (titrated, usually from 46.1 µM), usual class: cytotoxic; 400,000 compounds, 3.4% hits; KB-V1 MDR cells viability, CellTiter-Glo, 72 h; also: potency is read from the fitted curve at half-maximal effect; % is scaled to controls: 0 for no effect and ±100 for the full control effect; nearly all actives have a fitted effect of over 60% in size
#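 Cytotoxicity toward P-gp-expressing KB-V1 cells was determined as loss of CellTiter-Glo luminescence after 72 h at 37 degrees C. Compounds were tested in quantitative HTS format across a concentration range, with curves fitted to normalized data.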
# KCNH2 WT inh – KCNH2 (human, wildtype) channel inhibition; Q12809; U2OS, BacMam KCNH2, thallium flux FluxOr; hits give low values; activity change, % at 1.84 µM; 340,000 compounds, 0.37% hits; AID 720551;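 active = maximum activity change below -70%; inconclusive = maximum activity change between -70% and -50%; inactive = maximum activity change above -50%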; also: % is scaled to controls: 0 for no effect and ±100 for the full control effect
# Target sequence (Q12809 whole entry, looked up): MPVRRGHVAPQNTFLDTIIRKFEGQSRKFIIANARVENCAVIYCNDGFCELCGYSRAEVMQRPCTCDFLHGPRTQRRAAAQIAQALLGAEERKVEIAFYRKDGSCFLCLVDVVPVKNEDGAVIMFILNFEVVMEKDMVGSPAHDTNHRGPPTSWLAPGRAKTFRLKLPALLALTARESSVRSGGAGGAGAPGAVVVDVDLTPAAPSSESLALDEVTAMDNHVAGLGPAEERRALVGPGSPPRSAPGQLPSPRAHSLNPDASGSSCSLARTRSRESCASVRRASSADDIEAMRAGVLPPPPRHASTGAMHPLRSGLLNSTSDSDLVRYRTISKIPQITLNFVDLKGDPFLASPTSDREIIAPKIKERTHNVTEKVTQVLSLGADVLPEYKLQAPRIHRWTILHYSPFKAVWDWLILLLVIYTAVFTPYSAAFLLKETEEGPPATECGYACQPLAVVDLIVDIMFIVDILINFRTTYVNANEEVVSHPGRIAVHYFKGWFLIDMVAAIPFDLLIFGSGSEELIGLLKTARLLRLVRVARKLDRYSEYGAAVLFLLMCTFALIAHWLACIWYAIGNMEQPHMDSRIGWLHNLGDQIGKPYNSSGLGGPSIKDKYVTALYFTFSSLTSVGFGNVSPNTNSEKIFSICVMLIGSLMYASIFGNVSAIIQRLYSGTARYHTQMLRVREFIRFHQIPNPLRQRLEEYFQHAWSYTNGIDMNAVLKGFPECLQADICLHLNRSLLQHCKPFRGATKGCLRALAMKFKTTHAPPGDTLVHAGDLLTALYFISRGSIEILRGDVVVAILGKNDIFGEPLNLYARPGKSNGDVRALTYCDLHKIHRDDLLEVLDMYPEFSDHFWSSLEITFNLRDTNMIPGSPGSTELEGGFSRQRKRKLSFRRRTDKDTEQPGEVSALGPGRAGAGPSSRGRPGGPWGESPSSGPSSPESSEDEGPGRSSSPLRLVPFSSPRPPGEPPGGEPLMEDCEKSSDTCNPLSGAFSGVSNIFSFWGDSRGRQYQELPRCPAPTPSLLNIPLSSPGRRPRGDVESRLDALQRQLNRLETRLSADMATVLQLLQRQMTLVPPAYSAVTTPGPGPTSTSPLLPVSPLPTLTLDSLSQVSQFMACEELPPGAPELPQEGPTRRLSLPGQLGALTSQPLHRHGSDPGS
#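 U2OS cells transduced with wild-type KCNH2 virus are loaded with FluxOr dye for 45 min, and thallium flux is measured in kinetic reads before and after stimulation buffer. Rate constants are normalized to DMSO controls.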
# KB-3-1 tox – kills parental KB-3-1 adenocarcinoma cells; KB-3-1 viability, CellTiter-Glo ATP luminescence, 72 h; Potency, µM (doses to about 46.1 µM), hits mostly cytotoxic; 400,000 compounds, 1.4% hits; AID 1347075; also: potency is read from the fitted curve at half-maximal effect; % is scaled to controls: 0 for no effect and ±100 for the full control effect; nearly all actives have a fitted effect of over 60% in size
#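 Multi-concentration cytotoxicity screen in KB-3-1 cells grown in DMEM lacking phenol red with 10% FBS. After 72 h at 37 °C with compound, ATP-dependent luminescence was recorded.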
# * marks the source's active call; other numbers are inactive results; i = inactive; ? = inconclusive; . = not tested or not shown. Unless noted, calls follow the shape of the dose curve; as a rule, active = well fitted curve in the direction sought with a large enough effect; inconclusive = small, poorly fitted or top-dose-only effect, or another doubt; inactive = no such curve, though single readings can be large; an effect the other way counts as inactive or inconclusive.
SMILES,KCNH2 3.1 block,MCF10A rerep,SW480 rerep,KB-V1 cytotox,KCNH2 WT inh,KB-3-1 tox
O=C1C(I)=CC(=C(c2cc(I)c(O)c(I)c2)c2ccccc2C(=O)O)C=C1I,.,?,-3%,.,.,.
Cc1noc(C)c1C(=O)N1CCC2(CC1)Oc1ccc(F)cc1C(=O)C21CC(c2ccc(Cl)cc2)=NO1 (stereo not given),-40,4%,?,i,8,i
C[C@H]1CCCC=CC2C[C@H](O)C[C@@H]2[C@H](O)C=CC(=O)O1 (stereo not given in full),.,.,.,0.018µM*,.,0.0073µM*
O=C(CN1CCOCC1)c1ccc2ccccc2c1,.,.,.,i,.,?
S=C=Nc1ccccn1,57,12%,-7%,i,0,i
C#CCN1CCN(c2ccc(F)cc2)CC1,-12,0%,-1%,i,3,i
O=C(CN1CCOCC1)c1cccc([N+](=O)[O-])c1,.,.,.,i,.,?
CCOc1ccc(CN2CCN(C(=O)Cc3ccccc3)CC2)cc1,0,11%,9%,i,-7,i
c1ccc(C(c2ccccc2)N2CCN(c3ccc4ccccc4n3)CC2)cc1,.,?,-5%,i,14,i
C[C@H](CO)N1C[C@H](C)[C@@H](CN(C)C(=O)NC2CCCCC2)Oc2c(cccc2N(C)C)C1=O,-19,-35%,?,i,37,i
O=c1c2ccccc2nc(/C=C/c2ccccc2)n1-c1ccccc1O,18,?,?,i,-3,i
CC(C)(O)[C@H]1O[C@H]2CC[C@@]3(C)[C@@](O)(CC[C@H]4Cc5c([nH]c6ccccc56)[C@@]43C)C2=CC1=O,-5,?,0.73µM*,i,2,i
O=c1c(C=NCc2cccs2)c(O)n(C2CCCCC2)c(=O)n1C1CCCCC1,-21,8%,-6%,i,5,i
O=C(Nc1ccccc1)c1c(O)c2c(n(Cc3ccco3)c1=O)CCCC2,-5,2%,-4%,i,1,?
C[N+]1(C)C2CC[C@H]1CC(OC(=O)[C@@H](CO)c1ccccc1)C2 (stereo not given in full),.,9%,?,.,.,.
CCCC(C)C1(CC)C(=O)NC(=O)NC1=O (stereo not given),.,3%,-4%,.,.,.
CNCCCc1ccccc1,9,?,5%,i,-9,23µM*
Cc1ccc(-c2cc(-c3ccc(C)cc3)[n+](C)o2)cc1,8,-48%,-697%,i,3,2.9µM*
C=C1CC[C@H](O)C/C1=C/C=C1\CCC[C@]2(C)[C@@H]([C@H](C)CCCC(C)C)CC[C@@H]12,.,24µM*,15%,.,.,.
CCCCn1c(=O)c(C(=O)NCCc2ccccc2)c(O)c2ccccc21,7,18µM*,-39%,i,4,i
N#CSCC(=O)N1c2ccccc2CCc2ccccc21,3,?,?,23µM*,3,?
CCC(=NCC1CCCO1)c1c(O)n(Cc2ccccc2)c(=O)[nH]c1=O (stereo not given),-6,2%,1%,4.1µM*,-4,i
NC(=O)CSc1nnc([C@@H](N)Cc2c[nH]c3ccccc23)o1,1,3%,-4%,i,-3,i
Cc1ccc2scc(N3CCN(C)CC3)c(=O)c2c1,.,.,.,i,.,i
CN1C(=O)[C@@H](NC(=O)c2cc3ccccc3[nH]2)N=C(c2ccccc2)c2ccccc21,.,-1%,?,.,.,.
SMILES,KCNH2 3.1 block,MCF10A rerep,SW480 rerep,KB-V1 cytotox,KCNH2 WT inh,KB-3-1 tox
CCOC(=O)[C@]12Cc3c(cc(OC)c(OC)c3OC)[C@H]1N(CCC(=O)OC)C(=O)c1ccccc12,.,.,.,?,.,8.2µM*
CCCCCSc1cc(O)c(C(CNC)C(C)C)cc1OC (stereo not given),-2,?,?,i,3,i
CC1OC(OC2C(O)CC(OC3C(O)CC(OC4CCC5(C)C(CCC6C5CCC5(C)C(C7=CC(=O)OC7)C(O)CC65O)C4)OC3C)OC2C)CC(O)C1O (stereo not given),-4,?,1.8µM*,?,-6,0.18µM*
O=c1c2ccccc2nc(/C=C/c2ccc([N+](=O)[O-])o2)n1-c1ccc(O)cc1,12,?,4.6µM*,?,13,?
CC1Cc2ccccc2N1Cc1cccc(S(=O)(=O)N(C)C)c1 (stereo not given),-5,?,1%,i,7,i
C=C1C=C(C(F)F)n2ncc(C(=O)NCc3ccccc3F)c2N1,.,.,.,i,.,?
CCCCn1c(N)c(C(=O)NCCN2CCOCC2)c2nc3ccccc3nc21,4,21µM*,18µM*,i,-4,i
Cc1ccc(-n2c(O)c(/C=C3/C(c4ccccc4)=Nc4ccccc43)c(=O)[nH]c2=O)cc1,15,5.2µM*,3.7µM*,?,3,3.7µM*
O=C1CC2OCC=C3CN4CCC56c7ccccc7N1C5[C@H]2[C@H]3C[C@H]46 (stereo not given in full) (tested in a mixture with another compound),.,.,-5%,.,.,.
CCCCn1c(NS(=O)(=O)c2ccccc2)c(C(=O)OCC)c2nc3ccccc3nc21,4,6.5µM*,16µM*,?,8,i
CC(C)C(NC(=O)C(C(C)C)N(C)C)C(=O)N(C)C(C(=O)N1CCCC1C(=O)N1CCCC1C(=O)NCc1ccccc1)C(C)C (stereo not given),-8,?,?,21µM*,-2,?
CC1(C(=O)O)CCCC2(C)c3cc(O)ccc3CCC12 (stereo not given),14,18µM*,-13%,i,-15,i
C=CC[C@@H](CC(=O)N(CCO)Cc1ccccc1)C(=O)NC[C@H](OC(=O)[C@@H](CC=C)CC(=O)OC(C)(C)C)c1ccccc1,-11,41%,-2%,i,7,?
CCOC(=O)c1ccc(NC(c2ccc(N(C)C)cc2)P(=O)(OC(C)C)OC(C)C)cc1 (stereo not given),-4,?,?,i,2,i
O=C(CCl)c1ccc(Oc2ccc(C(=O)CCl)cc2)cc1,.,27µM*,18%,.,.,.
CN(C)c1ccc(N=O)cc1,.,.,.,?,.,i
CCOC(=O)[C@]12Cc3cc4ccccc4cc3[C@H]1N(Cc1ccccc1)C(=O)c1cc(OC)ccc12,.,.,.,16µM*,.,5.8µM*
Cn1sc(Cl)cc1=O,.,11%,-7%,.,.,.
